H9c2 TAG inh: triacylglycerol accumulation inhibition; H9c2 cells, Nile Red lipid (TAG) fluorescence; cells loaded with 200 µM oleic acid; inhibition, % at 12.5 µM; 230,000 tested, 0.66% active; AID 651582;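 active = pattern-corrected inhibition of lipid staining of at least 50% with the nuclear-stain viability signal not falling by more than 50%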
NadD inh: inhibitors of Staphylococcus aureus NadD | AID 602399 | inhibition, % at 20 µM | purified NadD enzyme, colorimetric absorbance read-out | 360,000 tested, 0.78% active; in the data active = inhibition above about 26%
MPTP inh: inhibitors of mitochondrial permeability transition pore. inhibition, % at 10 µM. isolated mouse mitochondria, Ca2+ swelling absorbance, 30 min. 360,000 tested, 1.4% active;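 active = inhibition of 50% or more, scaled per plate between neutral and stimulator controls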
aDG glyco up: alpha-DG glycosylation activation; Pro5-aDG cells, alpha-DG glycosylation AlphaScreen (IIH6); 0% Pro5, 100% B10-LARGE cell signal; 360,000 tested, 0.22% active; AID 624168; activation, % at 10 µM;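 active = activation of at least 8% versus controls, or a plate z-score of at least 8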;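 also: Pro5 are CHO cells carrying HIG-tagged alpha-DG that lacks glycosylation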
aDG conf: confirmation of alpha dystroglycan glycosylation activators; shares compounds with aDG glyco up; 600 tested, 17% active; activation, % at 10 µM (by protocol); Pro5-aDG cells, alpha-DG glycosylation, IIH6 AlphaLISA; scaled to LARGE-overexpressing B10 cells as 100%; AID 651671;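 active = activation of at least 7% in one or more replicates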;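 also: cells exposed to compound for two days before detection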
Numbers stand for hits; - = inactive; . = no result given; ! = not confirmed by another sample. A selection: hits, their analogues and other compounds. The true share with any hit is near 2.7%.

SMILES | H9c2 TAG inh | NadD inh | MPTP inh | aDG glyco up | aDG conf
COC(=O)c1cc(Cn2nc(C(=O)O)c3ccccc3c2=O)oc1C | . | - | - | - | .
Cc1cccc2sc(N(CCCN(C)C)C(=O)c3sc4ccccc4c3Cl)nc12 | . | - | - | - | .
Cc1ccc(NC(=S)Nc2ccc(Br)cc2)cc1 | . | - | - | - | .
CN(C)c1nc(-c2cn(CCC#N)c3ccccc23)cs1 | . | - | - | 5.1 | -
CCCCOP(=O)(OCCCC)C1(NS(=O)(=O)c2ccccc2)C=CC(=O)c2ccccc21 (configuration not stated) | - | - | - | 5.9 | -
CC(=O)c1ccc(N2CCN(CC(=O)N(C3CC3)C3CCS(=O)(=O)C3)CC2)c(F)c1 (configuration not stated) | - | - | - | - | .
Cc1cc(OC(C)C(=O)NCCN2CCOCC2)c2c(C)cc(=O)oc2c1 (configuration not stated) | . | - | - | 8.3 | -
CCNC(=O)N(CC)C[C@H]1N[C@@](C)(C(=O)OC)[C@H]2C(=O)N(Cc3ccccc3)C(=O)[C@@H]12 | - | - | - | 7.1 | -
COc1ccc(C)cc1NC(=O)c1nn(-c2ccccc2)cc1OC | . | - | - | 2.5 | -
COc1ccc(Cl)cc1C(=O)NNC(=O)c1cccc([N+](=O)[O-])c1 | - | - | - | 3.3 | -
CCN(c1ccccc1)S(=O)(=O)c1ccc(C(=O)N(C)CCc2ccc(OC)c(OC)c2)cc1 | . | - | - | - | .
O=C(Cc1cccc(NC(=O)C2CCCN(C(=O)CCc3ccccc3)C2)c1)Nc1cccc(C(=O)N2CCCCC2)c1 (configuration not stated) | - | - | - | - | .
Fc1cc(Cl)ccc1NC(=S)NCCN1CCOCC1 | - | - | - | 5.3 | -
Cc1ccccc1Nc1nc(N)nc(CSc2nc3ccccc3c(=O)n2CCCO)n1 | . | - | - | - | .
Cc1nc(CCNC(=O)Cc2ccc(Cl)cc2)cs1 | - | - | - | 8.7 | -
O=C(NC1CCSc2ccccc21)c1cc(S(=O)(=O)N2CCOCC2)ccc1Cl (configuration not stated) | - | - | - | - | .
Cc1c(Br)c([N+](=O)[O-])nn1CC(=O)N1CCCc2ccccc21 | . | - | - | 4.4 | -
Cc1cccc(NC(=O)c2ccc([N+](=O)[O-])s2)c1C | - | - | - | 10 | -
CCc1nc(CN2CCCC(C(=O)c3ccc4c5c(cccc35)CC4)C2)c(C)[nH]1 (configuration not stated) | - | - | - | 7.3 | -
COc1cc(C=c2c3ccccc3n3c2cc(-c2ccccc2)[n+]3C)cc(OC)c1OC | - | - | - | - | .
Clc1ccc(OCCn2c(-c3ccco3)nc3ccccc32)cc1 | - | - | - | - | .
CCOc1ccc(C(=O)Nc2nc3ccccc3[nH]2)cc1OCC | - | - | - | 7.9 | -
O=C(CN(C1CCCCC1)S(=O)(=O)c1ccc(F)cc1)NCC1CCCO1 (configuration not stated) | - | - | - | - | .
CC(C)(C)c1ccc(OCCCNC2CCCC2)cc1 | - | - | - | 6.7 | -
COC(=O)c1ccc(CNC(=O)Cn2cnc3c(NCc4ccccc4)ncnc32)cc1 | - | - | - | 8.3 | -
SMILES | H9c2 TAG inh | NadD inh | MPTP inh | aDG glyco up | aDG conf
COc1cc2c(cc1OC)C(c1ccccc1)N(C(=O)c1cccc(S(C)(=O)=O)c1)CC2 (configuration not stated) | . | - | - | - | .
COc1cccc(N2CCN(c3ccc([N+](=O)[O-])cn3)CC2)c1 | . | - | - | 3.4 | -
COc1ccccc1CN=Cc1[nH]c2ccc(Br)c(Cl)c2c1O | - | - | - | 5.8 | -
COc1ccc2cc3cc(C(=O)NCc4ccc5c(c4)OCO5)oc3nc2c1 | - | - | - | - | .
O=c1cc(-c2ccccc2)oc2ccccc12 | . | - | - | - | .
CC1(C)CC2(C)OCCN2C(=S)N1 (configuration not stated) | - | - | - | 3.3! | -
Cc1onc(-c2ccccc2)c1C(=O)OCC(=O)c1ccc(F)cc1 | - | - | - | - | .
Cc1c(C(=O)NCc2cccc(Cl)c2)sc(=O)n1Cc1cccc(F)c1 | - | - | - | 6.8 | -
O=C1C(Cl)=C(NCCCO)C(=O)c2ccccc21 | - | - | - | 8.7 | 3.2
Cc1ccc2c(c1)NC(=O)C(CC(=O)NCCCN1CCN(c3cc(Cl)ccc3C)CC1)O2 (configuration not stated) | - | - | - | 14 | -
